# Bioassay records from PubChem BioAssay.
# An excerpt weighted towards active compounds, which were near 0.99% of everything screened.
# TRHR ag = agonists of human TRH receptor. P34981. TRHR cells, calcium flux fluo-8, FDSS agonist mode. activation, % at 2 µM. actives 0.18% (n = 360,000); in the data active = activation above about 30%; also: 0% is about no effect
# Target sequence (P34981 whole entry, looked up): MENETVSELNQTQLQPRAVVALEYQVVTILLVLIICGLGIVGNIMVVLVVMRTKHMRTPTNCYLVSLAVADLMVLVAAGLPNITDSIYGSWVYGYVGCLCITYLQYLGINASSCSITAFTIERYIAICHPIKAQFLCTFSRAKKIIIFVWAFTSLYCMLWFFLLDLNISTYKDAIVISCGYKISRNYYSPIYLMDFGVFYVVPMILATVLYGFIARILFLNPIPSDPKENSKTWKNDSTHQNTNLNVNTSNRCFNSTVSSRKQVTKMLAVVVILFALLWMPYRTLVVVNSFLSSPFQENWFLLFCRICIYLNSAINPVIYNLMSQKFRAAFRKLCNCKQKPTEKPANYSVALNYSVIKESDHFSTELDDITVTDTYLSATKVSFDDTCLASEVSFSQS
#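 In this calcium-flux screen, cells bearing human TRHR are dye-loaded with fluo-8, baselined for 10 cycles, then exposed to library compounds; positive kinetic calcium responses during the agonist phase mark hits, with TRH as control.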
# TRHR PAM = allosteric enhancers of human TRH receptor; enhancement, % at 2 µM; AID 493056; TRHR cells, fluo-8 calcium fluorescence, EC20 TRH enhancement; actives 0.66% (n = 360,000); in the data active = enhancement above about 30%; also: 0% is about no effect
#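 TRHR-expressing cells loaded with fluo-8 calcium dye were read kinetically (ex 480/em 530) during compound addition, then stimulated with an EC20 of TRH (10 nM final). Enhancement of the Gq-mediated intracellular calcium response was scored.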
# TRPV1 agonist = activates the human vanilloid receptor TRPV1 | Q8NER1 | TRPV1-expressing cells, Fluo-8 calcium influx, agonist mode | activation, % at 8.33 µM | actives 0.19% (n = 320,000); in the data active = activation above about 80%; inconclusive = between about 30% and that limit; also: 0% is about no effect
#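 Cells expressing TRPV1 were dye-loaded with Fluo-8 and read kinetically: 10 s baseline, 3 min after compound (agonist portion), then 2 min after EC20 capsaicin (allosteric enhancer portion). Calcium-bound dye fluorescence at 480/520 nm.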
# TRPML1 ag = human mucolipin-1 channel agonism; TRPML1-expressing cells, Ca2+ dye fluorescence, FDSS; activation, % (no concentration beside the values); actives 0.12% (n = 410,000); AID 624414; in the data active = activation above about 50%; inconclusive = mostly about 30% to 49%; also: 0% is about no effect
#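 Calcium fluorescence on an FDSS kinetic reader gave the read-out. Tet-induced TRPML1-DL cells were plated overnight, dye-loaded (Ca8 with quencher, 45-90 min, room temperature, dark), then read 110 s after compound addition, and again 110 s after 4uM final 54-4 (EC80).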
# TRPML1 blocker = human mucolipin-1 channel inhibition | actives 0.02% (n = 390,000) | Q9GZU1 | activity change, negative = inhibition, % (concentration not given with the values) | AID 624415 | TRPML1-inducible cells, Ca2+ dye fluorescence, FDSS; active compounds read low; inhibition of EC80 agonist-evoked calcium signal; in the data active = activity change below about -50%; inconclusive = between about -30% and that limit;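 also: stimulus is agonist 54-4 at its EC80 concentration; % is scaled to controls: 0 for no effect and ±100 for the full control effect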
#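 TRPML1-DL cells, Tet-induced overnight (~16 h, 37 °C) at 1,500 cells/well, were loaded with Ca8 no-wash dye plus quencher for 45-90 min at room temperature. Compounds were pinned during FDSS kinetic reading; agonist 54-4 at EC80 (4 uM final) then added.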
# TRPV1 PAM = human TRPV1 potentiation | potentiation, % at 8.33 µM | actives 0.02% (n = 320,000) | AID 540277 | Q8NER1 | TRPV1-expressing cells, Fluo-8 calcium influx, capsaicin EC20 potentiation; in the data active = potentiation above about 80%; inconclusive = between about 30% and that limit; also: 0% is about no effect
#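 TRPV1-expressing cells were cultured overnight at 35.5C and loaded with Fluo-8 calcium dye for 40 to 90 min at room temperature. After a 10 s baseline, compound was added and calcium influx was read kinetically for 3 min (ex 480/em 520 nm).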
# Active calls of the source: *; ? = inconclusive; . = no result shown.
SMILES,TRHR ag,TRHR PAM,TRPV1 agonist,TRPML1 ag,TRPML1 blocker,TRPV1 PAM
Cc1ccc(CC#N)c(-c2c(CC#N)ccc(C)c2C)c1C,.,.,.,78*,-16,.
CCCCNc1c(N2CCN(C(=O)OCC)CC2)c(=O)c1=O,0,-2,0,-1,5,9
CCOc1ccc(NC(=O)CCc2c(C)nc3c(-c4ccccc4)c(C)nn3c2C)cc1,0,48*,.,1,-15,.
CC(=O)N1CCN(S(=O)(=O)c2cccc(C(=O)OCC(=O)N3CC(=O)Nc4ccccc43)c2)CC1,0,-4,1,1,25,6
COc1cccc(Oc2ccc(S(=O)(=O)N3CCCC3)cc2[N+](=O)[O-])c1,-1,32*,0,2,7,-1
Cn1c(=O)n(C)c2cc(NS(=O)(=O)c3ccc(F)cc3)c(NCc3ccccc3)cc21,-1,6,.,-1,-5,.
CCOc1ccc(OCCOCCNCCOC)cc1,-1,-2,2,60*,-25,3
COc1ccc(OC)c(C(C)NC(=O)Cn2c(=O)cc(C)c3c(C)nn(-c4ccc(C)cc4)c32)c1 (configuration not stated),0,8,.,0,13,.
S=C(NCc1ccco1)N1CCN(c2ccc(Cl)cc2)CC1,-2,40*,30,0,6,0
CCCCOc1ccc(C(=O)Nc2cccc(C)n2)cc1,-1,-4,?,1,11,2
O=C(c1ccc2c(c1)OCCO2)N(Cc1cccnc1)c1nc2ccc(F)cc2s1,0,-1,.,0,13,.
O=C(c1ccccc1)N1N=C(C(F)(F)F)CC1(O)c1ccccc1 (configuration not stated),-2,38*,22,.,.,-4
Cn1cc(S(=O)(=O)N2CCCCCC2)cc1C(=O)Nc1ccc(Cl)c(C(F)(F)F)c1,0,3,.,0,5,.
Cc1cc(C(=O)NCCC2=CCCCC2)ccc1[N+](=O)[O-],-2,1,83*,0,10,-22
CCOC(=O)CSc1nc2sc3c(c2c(=O)n1-c1ccccc1)CC(C(C)C)OC3 (configuration not stated),1,-1,.,0,-27,.
Nc1ccc2nc3c(=O)n(CCc4ccccc4)c(=O)[nH]c3nc2c1,164*,58*,107*,75*,-28,-15
COc1ccccc1Nc1ncnc2c1cnn2-c1cccc(C)c1,0,6,85*,0,0,5
CC1=[N+](C)c2ccc3ccccc3c2C1(C)C,-1,35*,-3,0,-9,24
N/C(=N\OC(=O)c1ccc(Cl)cc1)c1nonc1N,0,-1,81*,1,16,-1
Cc1ccc(NC(=O)CSc2nnc(-c3ccccc3)n2C)cc1,.,.,.,-1,.,.
O=S(=O)(NCc1ccco1)c1cccc(S(=O)(=O)N2CCCCC2)c1,0,32*,-1,-1,4,-6
Cc1ccc(CN2CCOCCS2(=O)=O)cc1,.,.,.,0,.,.
COc1cc(NC(=O)c2n[nH]c(=O)c3ccccc23)cc(OC)c1,0,35*,1,-1,-21,-10
CC1CC(Nc2ccccc2)c2ccccc2N1C(=O)c1ccco1 (configuration not stated),0,7,23,3,5,4
CCOC(=O)/C(=C\C=C1/Sc2cc(OCC)c(OCC)cc2N1CC)C(C)=O,160*,19,?,89*,9,-14
SMILES,TRHR ag,TRHR PAM,TRPV1 agonist,TRPML1 ag,TRPML1 blocker,TRPV1 PAM
COc1ccc(-c2cc3nc(C)cc(-c4ccc(OC)cc4)n3n2)cc1,1,12,8,2,40,?
Cc1cc(C(=O)Cn2nnc3ccccc3c2=O)c(C)n1Cc1cccs1,-1,32*,1,4,10,-4
COc1cccc(NC(=O)Cc2c(O)c3ccccc3[nH]c2=O)c1,1,31*,-1,0,59,-11
CCOC(=O)c1ccc(NC(=O)c2ccc3c(c2)CCN3S(=O)(=O)c2ccc(Cl)cc2)cc1,3,4,.,1,-14,.
Cc1ccc(S(=O)(=O)N2CCN(c3nc(-c4cccs4)cc4ccccc34)CC2)cc1,.,.,.,0,.,.
COc1ccc(CCNC(=O)CN(c2cccc([N+](=O)[O-])c2)S(C)(=O)=O)cc1OC,0,-2,0,2,8,0
CCN(Cc1ccccc1)C(=O)CN1C(=O)NC(CC)(c2ccc(F)cc2)C1=O (configuration not stated),0,31*,-2,3,10,2
CCCN(CCC)CCCNC(=O)c1cc2cc3ccc(Cl)cc3nc2o1,1,40*,1,0,14,1
Cc1ccc(S(=O)(=O)N2C[C@H]3C(=O)C[C@@H](c4ccccc4)N(S(=O)(=O)c4ccc(C)cc4)[C@H]3C[C@H]2c2cccc(C)c2)cc1,.,.,.,93*,?,.
Cn1c(NCc2ccccc2O)nc2ccccc21,0,8,-1,0,3,6
CCOC(=O)N1CCN(c2c(Nc3cc(C)[nH]n3)c(=O)c2=O)CC1,0,35*,1,0,-1,-2
O=c1[nH]c(CN2CCN(c3ncccn3)CC2)nc2c(Br)cc(Br)cc12,1,30*,1,0,6,6
Cc1cc2c(n1-c1ccc(C(=O)NCCc3ccc(Cl)cc3)cc1)CCC(C)C2 (configuration not stated),0,31*,.,1,19,.
Cn1c(N)c(C(=O)N/N=C/c2ccccc2)sc1=S,0,36*,3,0,2,9
CCCNC(=O)c1cnn2c(C(F)F)cc(-c3ccccc3)nc12,0,30*,.,-1,-9,.
COc1ccc(NC(=O)c2oc3ccccc3c2NC(=O)COc2ccc(F)cc2)c(OC)c1,0,39*,.,-1,8,.
Cc1ccc2oc3c(c(=O)c2c1)C(c1cccc(O)c1)N(CCCN1CCOCC1)C3=O (configuration not stated),0,-6,.,-1,17,.
c1ccc(C2=NN(c3ccccc3)CC2)cc1,1,-1,7,0,7,-6
Cc1nn(-c2ccccn2)c2c1-c1nc(N)sc1CC2,.,.,.,-1,.,.
COc1ccc(CNS(=O)(=O)CCNC(=O)c2ccccc2)cc1,-1,-5,-5,1,-10,2
Cc1ccc(S(=O)(=O)NC2CC(=O)N(c3ccc4c(c3)OCCO4)C2)cc1 (configuration not stated),0,3,2,0,9,1
